The sample as a whole holds a higher share of hits than the screen did.
TDP1 cell noCPT – qHTS for Inhibitors of human tyrosyl-DNA phosphodiesterase 1 (TDP1): qHTS in cells in absence of CPT; DT40 Tdp1-/- hTDP1 cells, no CPT, ATP luminescence, 48 h; 420,000 tested, 15% active; AID 686978, 2013; Potency, µM (titrated, usually from 46.2 µM), without a hit: top-dose activity change, negative = growth inhibition, actives largely listed as inhibitors; also: potency is read from the fitted curve at half-maximal effect; nearly all actives have a fitted effect of over 55% in size
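Compound effects on proliferation are scored in DT40 Tdp1-/-;hTDP1 cells in the absence of CPT. ATP levels (CellTiter-Glo luminescence) are recorded after a ≥48 hr, 37 °C incubation.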
TDP1 cell CPT – growth inhibition of DT40 Tdp1-/-;hTDP1 cells with camptothecin (screen for TDP1 inhibitors) | 420,000 tested, 12% active | AID 686979 | Potency, µM (titrated, usually from 46.2 µM), without a hit: at the highest dose activity change, negative = growth inhibition, most hits filed as inhibitors | chicken DT40 Tdp1-/-;hTDP1 cells + 20 nM CPT, ATP luminescence, 48 h; also: potency is read from the fitted curve at half-maximal effect; nearly all actives have a fitted effect of over 55% in size
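Cell growth measured by CellTiter-Glo luminescence after a minimum 48 h, 37 C compound exposure with 20 nM CPT in Tdp1-knockout DT40 cells stably expressing hTDP1, seeded 400/well; qHTS titration format.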
HT1080-NT tox – kills 2HG-producing HT-1080-NT fibrosarcoma cells | HT-1080-NT fibrosarcoma viability, CellTiter-Glo ATP luminescence, 48 h | Potency, µM (series often up to 46.1 µM), inactives show at the top dose activity, negative = less viability, usual class: cytotoxic | 360,000 tested, 1.6% active;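 also: NT is the 2HG producing partner of a matched IDH1 knockdown line; potency is read from the fitted curve at half-maximal effect; 0% = DMSO-treated cells and -100% = media-only wells without cells; nearly all actives have a fitted effect of over 55% in size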
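Viability by CellTiter-Glo luminescence after 48 h compound exposure at 37C of HT-1080-NT cells (750/well, RPMI, 5% FBS). % activity scaled between DMSO wells and medium-only wells, then curve-fitted and categorized by curve class.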
HT1080 IDH1KD tx – HT-1080 IDH1 knockdown cell toxicity (counter line); HT-1080 IDH1 knockdown viability, ATP luminescence, 48 h; Potency, µM (doses to about 46.1 µM), for the others: at the highest dose activity, negative = toxicity, most hits filed as cytotoxic; 360,000 tested, 2% active;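 also: potency is read from the fitted curve at half-maximal effect; 0% = DMSO wells and -100% = cell-free medium wells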
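Assay cells: HT-1080 with IDH1 knockdown, 750 per well, RPMI/5% FBS. Exposure: 48 h at 37 °C following 2 h pre-incubation. Read: CellTiter-Glo luminescence; fitted concentration-response, curve class assigned.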
12-LOX inh – ALOX12 (human) lipoxygenase inhibition | Potency, µM (series often up to 108 µM), for the others: at the top dose activity change, negative = inhibition, usual class: inhibitors | AID 1671190 | P18054 | purified 12hLO, xylenol orange hydroperoxide absorbance | 580,000 tested, 1.1% active; also: potency is read from the fitted curve at half-maximal effect
Target sequence (P18054 whole entry, looked up): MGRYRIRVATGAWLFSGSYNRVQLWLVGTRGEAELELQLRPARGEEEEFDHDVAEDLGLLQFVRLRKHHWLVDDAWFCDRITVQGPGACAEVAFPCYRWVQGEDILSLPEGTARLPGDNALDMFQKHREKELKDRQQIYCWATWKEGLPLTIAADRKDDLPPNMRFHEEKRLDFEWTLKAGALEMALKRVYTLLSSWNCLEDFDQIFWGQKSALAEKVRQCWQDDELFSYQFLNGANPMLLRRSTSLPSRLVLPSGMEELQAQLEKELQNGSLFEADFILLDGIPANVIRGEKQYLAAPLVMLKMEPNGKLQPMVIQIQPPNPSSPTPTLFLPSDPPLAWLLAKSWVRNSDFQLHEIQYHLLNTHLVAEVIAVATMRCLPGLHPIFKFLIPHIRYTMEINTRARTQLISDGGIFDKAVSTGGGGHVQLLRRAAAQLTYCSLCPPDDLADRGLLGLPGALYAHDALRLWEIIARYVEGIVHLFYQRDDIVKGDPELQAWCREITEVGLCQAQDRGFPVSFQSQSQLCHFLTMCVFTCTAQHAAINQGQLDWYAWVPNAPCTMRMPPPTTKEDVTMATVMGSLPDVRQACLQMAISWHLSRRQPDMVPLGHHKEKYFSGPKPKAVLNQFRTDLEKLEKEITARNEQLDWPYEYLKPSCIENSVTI
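Hydroperoxide product was detected by ferrous iron/xylenol orange as the 573 to 405 nm absorbance ratio. Arachidonic acid at 40 uM (final) was turned over for 30 min at room temperature by 150 nM human 12hLO, pH 7.0 Hepes buffer, after 15 min compound preincubation.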
IL-1B inflam inh – inflammasome signaling inhibition, IL-1 beta readout; 360,000 tested, 4.7% active; THP-1 LPS/ATP IL-1B secretion, AlphaLISA, 16 h; hits give low values; AID 743279; activity change, % at 57.5 µM; in the data active = activity change below about -50%; inconclusive = mostly about -30% to -49%
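THP-1 cells pretreated 1 hr with compounds (up to 57.5 uM final), then stimulated with LPS (250 ng/mL final) plus ATP (1.25 mM final); secreted IL-1B measured by AlphaLISA after 16 hr, decreased signal indicating inhibition.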
Active calls of the source: *; i = inactive; ? = inconclusive; . = not tested or not shown; [ ] = another dose, or the depositor's remark. Unless noted, calls follow the shape of the dose curve; as a rule, active = well fitted curve in the direction sought with a large enough effect; inconclusive = small, poorly fitted or top-dose-only effect, or another doubt; inactive = no such curve, though single readings can be large; an effect the other way counts as inactive or inconclusive. Unless noted, % is scaled to controls: 0 for no effect and ±100 for the full control effect.

SMILES | TDP1 cell noCPT | TDP1 cell CPT | HT1080-NT tox | HT1080 IDH1KD tx | 12-LOX inh | IL-1B inflam inh
Cc1cc2cc(CNC(=O)Cc3cccs3)ccc2n1C | ? | 8.2µM* | 6% | -1% | . | -3
Cc1ccc(S(=O)(=O)NCC(c2ccco2)N2CCN(c3ccccc3F)CC2)cc1 (stereo unspecified) | 16µM* | ? | . | . | 0% | .
COc1ccc(N(C)C2=NS(=O)(=O)c3ccccc32)cc1 | 2.6µM* | 3.7µM* | 12µM* | 23µM* | 46% | 44
COc1ccc(-c2ccc(C(=O)Nc3cc(OC)c(OC)c(OC)c3)c3occc23)c(C)c1 | 23µM* | 6.5µM* | -28% | ? | ? | -15
COc1ccc(OC2CN(C(=O)c3ccccn3)C2)cc1 | . | . | . | . | 12%[12.5 µM] | .
O=C(N/N=C/c1ccccc1Cl)C1CC1 | 1% | 26% | 11% | 20% | 18% | ?
COCCN1CCC(N2CCN(S(=O)(=O)c3cc(F)ccc3C)CC2)C1=O (stereo unspecified) | . | . | . | . | 56% | .
CCCS(=O)(=O)CCSS(=O)(=O)O | . | . | . | . | 14% | .
CC(=O)NC(c1cccc(F)c1)c1nc(-c2cccc(C(=O)O)c2)cs1 (stereo unspecified) | -5% | 12% | 3% | 5% | 0% | -11
Cc1nn(Cc2ccc(Cl)cc2Cl)c(C)c1NC(=O)CCl | 13µM* | 15µM* | ? | ? | 0% | -101*
Cc1ccc(C2(C(=O)N3CCN(Cc4ccccc4)CC(O)C3)CC2)cc1 (stereo unspecified) | . | . | . | . | 27% | .
CCc1cccc(NC(=O)c2c(C)oc3ncnc(N4CCCCC4)c23)c1 | 9.2µM* | 13µM* | . | . | ? | .
Cc1ccccc1Nc1nc(CSc2nnnn2C2CC2)cs1 | . | . | . | . | 28µM* | .
COc1ccccc1N1CCN(C(=O)CCc2nnc3ccc(N4CCOCC4)nn23)CC1 | 2% | -17% | -2% | 4% | 11% | 0
COc1ccccc1C(=O)NCC(c1cccnc1)N1CCc2ccccc2C1 (stereo unspecified) | 21µM* | 23µM* | . | . | -3% | .
CC(=O)Nc1ccc(NC(=O)CSc2ncc(C(=O)Nc3ccccc3)c(=O)n2C)cc1 | 21µM* | 21µM* | ? | 15µM* | -30% | 1
CCCn1c(C)cnc1C1CCN(C(=O)NC(C)C)C1 (stereo unspecified) | . | . | . | . | 14% | .
COC(=O)c1c(C)oc(C)c1S(=O)(=O)N(Cc1ccccc1)C(C)C | 16µM* | 13µM* | -6% | -11% | i | 2
O=C(CCC(=O)N1CCN(c2ccc(O)cc2)CC1)c1cccs1 | 23µM* | ? | 6% | -30% | -24% | 8
NC(=O)COC(=O)c1ccc(S(=O)(=O)NCc2ccco2)cc1 | -23% | -7% | 8% | 21% | -1% | -7
CC(C)N(Cc1cc2ccccc2[nH]c1=O)C(=O)c1ccco1 | -3% | -15% | 9% | 1% | -8% | 8
CCOc1ccc(-n2c(=S)sc3c(=O)[nH]c(SCC(=O)C(C)(C)C)nc32)cc1 | 18µM* | 26µM* | -23% | ? | -27% | 36
O=c1c(Cl)c(Oc2cccc(F)c2)cnn1-c1ccc(C(F)(F)F)cn1 | . | . | . | . | -2% | .
CC(C)C(=O)NCCNC(=O)c1cn(C)c2ccccc12 | . | . | . | . | -5% | .
O=C(c1ccccc1OC1CCN(Cc2ccccn2)CC1)N1CCSCC1 | . | . | . | . | 27% | .
CCOC(=O)c1cnc2ccc(Cl)cc2c1Nc1cc(C)ccc1OC | . | . | . | . | 1% | .
